Source: PubChem
KCNQ2 inh: rat KCNQ2 potassium channel inhibitors, primary screen, cell-based, CHO-K1, FluxOR thallium flux, B-score. 20 min; stronger effect = lower value. B-score at 10 µM. AID 2156, 2009. 1.1% of 310,000 active;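 active = fluorescence ratio B-score at most minus 3 library SDs, with starting brightness B-score within 2 library SDs, cut at about -5.5 in these data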
KCNQ2 enhance: potentiators of rat KCNQ2 potassium channel. Potassium voltage-gated channel subfamily KQT member 2 (Rattus norvegicus), O88943. CHO-K1 KCNQ2, FluxOR thallium flux fluorescence; stronger effect = higher value. B-score at 10 µM. 0.54% of 310,000 active;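 active = fluorescence ratio B-score at least 3 SD of library B-scores, with initial fluorescence B-score within 3 of them, cut at about 5.3 in these data; same plate scores as AID 2156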;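 note: B-score of peak minus minimum over baseline fluorescence ratio after K+ and Tl+ stimulus; positive B-score means potentiation of KCNQ2 with more thallium influx and brighter signal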
Kir21 conf inh: mouse Kir2.1 channel blockers, retest, confirmation, cell-based, FluxOR thallium flux, duplicate | shares compounds with KCNQ2 enhance | Kir2.1-expressing cells, FluxOR thallium flux fluorescence; stronger effect = lower value | Tl flux remaining, % of negative control (stronger effect = lower value), % at 10 µM | 41% of 2,300 active | AID 2032, 2009;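 active = Primary-screen hit whose thallium flux fell at least 3 control SD below untreated wells in both duplicates, with normal baseline fluorescence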;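 note: 0% = blank wells without stimulus and 100% = stimulated no-compound controls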
HEK293 Tl flux: alters thallium flux in parental HEK293 cells, Kir2.1 counter-screen; FluxOR thallium flux fluorescence; 0% = unstimulated blank wells; AID 2105; shares compounds with KCNQ2 enhance; 19% of 2,300 active; FluxOR signal as % of negative control (100 = no effect), % at 10 µM;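 active = dye signal at least 3 control SD above or below untreated wells in both duplicates, raw fluorescence within 3, either direction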;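 note: percent is based on the flux ratio of peak minus minimum fluorescence over baseline F0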
CHO-K1 ctr: nonspecific thallium flux increase in parental CHO-K1, confirmation, counter-screen for KCNQ2 potentiator project, cell-based, FluxOR thallium flux, duplicate; parental CHO-K1 cells, FluxOR thallium flux fluorescence; zero = vehicle mean+3SD, 100% = vehicle-minus-blank window; activity increase over 3SD of controls, % at 10 µM; 43% of 1,200 active; shares compounds with KCNQ2 enhance;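 active = signal rise of at least 3 SD above the untreated control mean, in both duplicate wells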;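 note: counter screen of KCNQ2 potentiator hits so any rise reflects channel-independent effects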
KCNQ1 pot spec: human KCNQ1 channel potentiation off-target, confirmation, selectivity assay for KCNQ2 potentiator project, cell-based, CHO, FluxOR thallium flux; 28% of 1,200 active; shares compounds with KCNQ2 enhance; activation over 3SD threshold, % at 10 µM; CHO KCNQ1 stable, FluxOR thallium flux fluorescence; beyond 3SD, as % of vehicle-control signal;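 active = fluorescence ratio rise of at least 3 SD of vehicle wells above their mean, in both replicate wells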;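 note: 0% = vehicle mean plus 3 SD and 100% = vehicle minus unstimulated blank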
Target sequence (P51787 whole entry, looked up): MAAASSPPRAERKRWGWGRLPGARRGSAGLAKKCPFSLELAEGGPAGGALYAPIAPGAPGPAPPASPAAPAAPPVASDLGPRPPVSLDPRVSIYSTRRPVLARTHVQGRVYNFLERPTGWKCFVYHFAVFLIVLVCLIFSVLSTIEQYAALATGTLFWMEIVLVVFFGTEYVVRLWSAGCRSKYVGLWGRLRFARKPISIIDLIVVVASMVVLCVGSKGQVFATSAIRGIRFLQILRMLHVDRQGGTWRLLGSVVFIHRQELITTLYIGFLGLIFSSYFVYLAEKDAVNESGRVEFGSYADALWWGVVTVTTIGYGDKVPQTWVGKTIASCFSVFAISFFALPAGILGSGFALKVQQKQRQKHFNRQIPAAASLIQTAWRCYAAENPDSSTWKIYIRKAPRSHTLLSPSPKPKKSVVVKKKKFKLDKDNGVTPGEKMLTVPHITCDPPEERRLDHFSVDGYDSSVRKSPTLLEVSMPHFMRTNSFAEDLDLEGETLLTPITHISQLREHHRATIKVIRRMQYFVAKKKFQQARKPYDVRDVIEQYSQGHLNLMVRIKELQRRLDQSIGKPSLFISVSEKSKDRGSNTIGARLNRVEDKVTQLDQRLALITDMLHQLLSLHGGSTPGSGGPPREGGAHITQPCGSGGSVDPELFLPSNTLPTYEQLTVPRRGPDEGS
KCNQ2 pot conf: rat KCNQ2 channel potentiators, confirmation, cell-based, CHO, FluxOR thallium flux, duplicate; potentiation, less the hit threshold, % at 10 µM; 68% of 1,200 active; shares compounds with KCNQ2 enhance; CHO-KCNQ2 cells, FluxOR thallium flux fluorescence;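 active = fluorescence ratio rising 3 SD or more over the vehicle control mean in both replicates, plus primary screen hit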;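 note: peak minus minimum thallium fluorescence divided by baseline after K/Tl stimulus; 0% = vehicle mean plus 3 SD and 100% = vehicle minus unstimulated blank difference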
Kir21 spec: mouse Kir2.1 channel activation off-target, confirmation, selectivity assay for KCNQ2 potentiator project, cell-based, HEK293, FluxOR thallium flux; shares compounds with KCNQ2 enhance; HEK293 Kir2.1, FluxOR thallium flux fluorescence; activity over 3SD threshold, % at 10 µM; 2% of 1,200 active;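 active = fluorescence ratio rise of at least 3 SD above the vehicle-control mean, seen in both replicates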;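 note: 0% = vehicle mean plus 3 SD and 100% = vehicle minus no-stimulus blank window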
KCNQ2 W236L pot: potentiators of retigabine-insensitive KCNQ2 W236L, mechanism study for KCNQ2 potentiator project, cell-based, rat KCNQ2 W236L, CHO, automated patch clamp | shares compounds with KCNQ2 enhance | automated patch clamp current | current increase over 3SD of negative controls (%), stronger effect = higher value, % at 25 µM | 10% of 940 active | AID 2558, 2010;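 active = current increase at least 3 SD of the untreated controls above them in both duplicate recordings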
Starred values were filed as active, the others as inactive; i = inactive; . = no result given. Compounds with a hit are over-represented: about 1.6% of the library has one in this group of screens.

SMILES	KCNQ2 inh	KCNQ2 enhance	Kir21 conf inh	HEK293 Tl flux	others
CCCCCN1CC(=O)N2Cc3[nH]c4ccccc4c3C[C@H]2C1=O	i	.	.	.
CCOP(=O)(OCC)C(Nc1ccc(C(=O)O)cc1)c1ccccc1 (configuration not stated)	i	0.79	.	.
COc1ccc(NCc2nc3ccccc3n2C)cc1	i	0.16	.	.
Cc1cc(C)c(NC(=O)/C=C\C(=O)O)c(Cl)c1	i	.	.	.
NC(=O)C1=C[C@@H](C2CCCCC2)C[C@@H](OCc2ccc(CO)cc2)O1	i	0.75	52%*	i
CN(C)CCNC(=O)COc1ccc(C23CC4CC(CC(C4)C2)C3)cc1	i	.	41%*	i
O=C(NC(=S)Nc1nc(-c2ccc([N+](=O)[O-])cc2)cs1)c1ccco1	i	10*	i	168%*	CHO-K1 ctr=-7;KCNQ1 pot spec=44*;KCNQ2 pot conf=-7;Kir21 spec=-27
Cn1cc(SCC(=O)N2CCOCC2)c2ccccc21	i	.	.	.
Cc1sc2cc3c(c(C(=O)c4ccccc4)[n+]2c1C)-c1cccc2cccc-3c12	-8.2*	-8.2	27%*	64%*
Cc1onc(-c2c(F)cccc2Cl)c1C(=O)N1CCN(c2ncc(Br)cn2)CC1	i	.	.	.
CCc1nnc2c(NCCc3ccc(OC)c(OC)c3)nc3ccccc3n12	i	11*	i	i	CHO-K1 ctr=9.6*;KCNQ1 pot spec=-14;KCNQ2 pot conf=-22;Kir21 spec=-30
COC(=O)CN(c1ccccc1)S(=O)(=O)c1ccc(F)cc1	i	0.02	.	.
COc1ccc(CCNC(=O)C2CC2)cc1OC	i	.	.	.
Cc1cccc(N2CCN(C(=O)C(Cc3ccccc3)NC(N)=O)CC2)c1C (configuration not stated)	i	0.13	.	.
O=[N+]([O-])c1ccc(CN2CCN(c3ccc(F)cc3)CC2)o1	i	1.8	.	.
S=C(Nc1ccc(Oc2ccccc2)cc1)Nc1cccnc1	i	18*	i	i	CHO-K1 ctr=8.9*;KCNQ1 pot spec=-4;KCNQ2 pot conf=83*;Kir21 spec=-29;KCNQ2 W236L pot=4.7%*
COc1ccc(C(=O)Nc2nnc(-c3ccc(F)cc3)s2)c(OC)c1	i	10*	i	i	CHO-K1 ctr=-33;KCNQ1 pot spec=19*;KCNQ2 pot conf=-14;Kir21 spec=-38
COc1ccc(CNCCC(c2ccc(OC(C)C)cc2)c2ccccc2OC)cc1 (configuration not stated)	i	.	29%*	i
COc1ccccc1-c1nnc(Nc2nc3c(OC)cccc3s2)o1	i	.	.	.
CN(C)CCCn1c2c(c(SCC(=O)Nc3cccc4ccccc34)nc1=O)CCC2	i	.	.	.
Cc1onc(-c2ccccc2)c1C(=O)NC(=S)Nc1sc2c(c1C#N)CCCC2	i	2.6	.	.
O=C(Cn1ncc2c(=O)oc3ccccc3c21)NCC1CCCO1 (configuration not stated)	i	1.5	.	.
NC(=O)C1=C[C@H](c2ccc(Br)cc2)C[C@H](OCc2ccc(CO)cc2)O1	i	0.05	45%*	i
Cc1csc(SCC(=O)Nc2ccc(Cl)cn2)n1	i	0.39	.	.
COc1ccc(C(=O)N/C(=C\c2ccccc2)C(=O)NCc2cccnc2)cc1	i	.	.	.
SMILES	KCNQ2 inh	KCNQ2 enhance	Kir21 conf inh	HEK293 Tl flux	others
CC(C)NC(=O)Nc1n[nH]c(Nc2ccc(Cl)cc2)n1	i	5.6*	i	i	CHO-K1 ctr=9.6*;KCNQ1 pot spec=-21;KCNQ2 pot conf=-4;Kir21 spec=-27;KCNQ2 W236L pot=i
CCOC(=O)CN1C(=O)N[C@@H](c2cccc(F)c2)C(C(=O)OC)=C1C	i	.	i	i
COc1cc(/C=C2\C(=O)ON=C2c2ccccc2)cc(Br)c1O	i	2	i	51%*
CS(=O)(=O)Nn1cnc2ccccc2c1=O	i	0.11	.	.
Cc1cccc(-n2nc(C)c3c2NC2=C(C(=O)CCC2)C3c2ccccn2)c1 (configuration not stated)	i	.	.	.
Cc1nc(N2CCN(c3ccccn3)CC2)c2c(C)c(C(=O)Nc3c(F)cc(F)cc3Br)sc2n1	i	.	.	.
COc1ccc(CNCc2cccc(C)c2)cc1	i	0.68	.	.
Cc1ccc(C(C)NC(=O)C23CC4CC(CC(C4)C2)C3)cc1 (configuration not stated)	i	6*	i	i	CHO-K1 ctr=-4;KCNQ1 pot spec=65*;KCNQ2 pot conf=6.5*;Kir21 spec=-22;KCNQ2 W236L pot=i
Cc1[nH]n(C(N)=S)c(=O)c1N=Nc1ccc(Br)cc1	i	0.03	.	.
COc1ccccc1NC(=O)N(Cc1ccccc1)c1ccccn1	i	.	.	.
CN(C)S(=O)(=O)c1cccc(NC(=O)CCCC2CCCCC2)c1	i	2	.	.
CCCCN(CCCC)c1ccc(C(=O)c2ccccc2C(=O)O)c(O)c1	i	8.9*	i	i	CHO-K1 ctr=-7;KCNQ1 pot spec=-22;KCNQ2 pot conf=-2;Kir21 spec=-38;KCNQ2 W236L pot=i
COc1ccc(CCNC(=O)C2CCN(S(=O)(=O)N3CCC(C)CC3)CC2)cc1OC	i	.	.	.
COc1ccc(NC(=O)C(OC)c2ccccc2)cc1Cl (configuration not stated)	i	2.5	.	.
O=C(COc1ccccc1)N=C1SC2CS(=O)(=O)CC2N1c1ccccc1F (configuration not stated)	i	.	.	.
CCN(CCNC(=O)c1ccc(C#N)cc1)c1cccc(C)c1	i	.	.	.
O=c1n(-c2ccc(Br)cc2)cnn1-c1ncccc1[N+](=O)[O-]	i	.	.	.
